Measurements reported in publication PMC11006913.
Where a chain is given by its changes, count along the chain named.

Assays:
Assay in all cases: PBM; 200 nM protein, PBS
Conditions in all cases: dsDNA, one strand shown
CRX [1] = biological target: CRX (Homo sapiens, UniProt O43186 26-111)
CRX [2] = biological target: CRX (Homo sapiens, UniProt O43186 26-111, E42D)
PITX2 = PITX2 (Homo sapiens, UniProt Q99697 72-157)
CRX [3] = biological target: CRX (Homo sapiens, UniProt O43186 26-111, R41L)
NKX2-6 [4] = biological target: T1, NKX2-6 (Homo sapiens, UniProt A6NCS4 118-204)
T1 sequence: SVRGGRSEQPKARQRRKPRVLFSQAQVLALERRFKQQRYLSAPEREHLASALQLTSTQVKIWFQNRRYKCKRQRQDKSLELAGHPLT

NKX2-6 [5] = biological target: T2, NKX2-6 (Homo sapiens, UniProt A6NCS4 118-204, F151L)
T2 sequence: T1 sequence with F34L

NKX3-2 [6] = biological target: NKX3-2 (Homo sapiens, UniProt P78367 192-278, P234S)
NKX3-2 [7] = biological target: NKX3-2 (Homo sapiens, UniProt P78367 192-278)
Sequence of NKX3-2 (Homo sapiens, UniProt P78367 192-278) (P78367 192-278): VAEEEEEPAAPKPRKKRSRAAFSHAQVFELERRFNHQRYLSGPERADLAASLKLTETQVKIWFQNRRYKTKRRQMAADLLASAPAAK

Sequence of CRX (Homo sapiens, UniProt O43186 26-111, E42D) (O43186 26-111 E42D): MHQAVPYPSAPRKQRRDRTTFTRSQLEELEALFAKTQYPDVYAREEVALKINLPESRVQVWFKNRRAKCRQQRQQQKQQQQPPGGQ
Sequence of CRX (Homo sapiens, UniProt O43186 26-111, R41L) (O43186 26-111 R41L): as the sequence (O43186 26-111 E42D) above, with R16L, D17E counted along it
Sequence of CRX (Homo sapiens, UniProt O43186 26-111) (O43186 26-111): as the sequence (O43186 26-111 E42D) above, with D17E counted along it
Sequence of NKX3-2 (Homo sapiens, UniProt P78367 192-278, P234S) (P78367 192-278 P234S): as the sequence (P78367 192-278) above, with P43S counted along it

## TAATCTCA
CRX [1]
  binding signal: 12.7 upbm affinity estimate (log intensity, higher = more binding, comparable within an allelic series)
CRX [2]
  binding signal: 12.7 upbm affinity estimate (log intensity, higher = more binding, comparable within an allelic series)
PITX2
  binding signal: 12.4 upbm affinity estimate (log intensity, higher = more binding, comparable within an allelic series)
CRX [3]
  binding signal: 12.4 upbm affinity estimate (log intensity, higher = more binding, comparable within an allelic series)

## CAGGATTA
CRX [1]
  binding signal: 13.1 upbm affinity estimate (log intensity, higher = more binding, comparable within an allelic series)
CRX [2]
  binding signal: 13.2 upbm affinity estimate (log intensity, higher = more binding, comparable within an allelic series)
PITX2
  binding signal: 12.9 upbm affinity estimate (log intensity, higher = more binding, comparable within an allelic series)
CRX [3]
  binding signal: 13 upbm affinity estimate (log intensity, higher = more binding, comparable within an allelic series)

## ACGCCAGC
CRX [1]
  binding signal: 8.41 upbm affinity estimate (log intensity, higher = more binding, comparable within an allelic series)
CRX [2]
  binding signal: 8.28 upbm affinity estimate (log intensity, higher = more binding, comparable within an allelic series)
NKX2-6 [4]
  binding signal: 9.57 upbm affinity estimate (log intensity, higher = more binding, comparable within an allelic series)
NKX2-6 [5]
  binding signal: 9.3 upbm affinity estimate (log intensity, higher = more binding, comparable within an allelic series)
CRX [3]
  binding signal: 8.46 upbm affinity estimate (log intensity, higher = more binding, comparable within an allelic series)

## AATCTCCC
CRX [1]
  binding signal: 10.7 upbm affinity estimate (log intensity, higher = more binding, comparable within an allelic series)
CRX [2]
  binding signal: 10.4 upbm affinity estimate (log intensity, higher = more binding, comparable within an allelic series)
CRX [3]
  binding signal: 10.6 upbm affinity estimate (log intensity, higher = more binding, comparable within an allelic series)

## CGACGGAC
CRX [1]
  binding signal: 8.32 upbm affinity estimate (log intensity, higher = more binding, comparable within an allelic series)
CRX [2]
  binding signal: 8.15 upbm affinity estimate (log intensity, higher = more binding, comparable within an allelic series)
CRX [3]
  binding signal: 8.24 upbm affinity estimate (log intensity, higher = more binding, comparable within an allelic series)

## CGCGGCAG
CRX [1]
  binding signal: 8.09 upbm affinity estimate (log intensity, higher = more binding, comparable within an allelic series)
CRX [2]
  binding signal: 8.17 upbm affinity estimate (log intensity, higher = more binding, comparable within an allelic series)
CRX [3]
  binding signal: 8.17 upbm affinity estimate (log intensity, higher = more binding, comparable within an allelic series)

## CCGTCGCG
CRX [1]
  binding signal: 8.16 upbm affinity estimate (log intensity, higher = more binding, comparable within an allelic series)
CRX [2]
  binding signal: 8.11 upbm affinity estimate (log intensity, higher = more binding, comparable within an allelic series)
CRX [3]
  binding signal: 8.14 upbm affinity estimate (log intensity, higher = more binding, comparable within an allelic series)

## CCGATCAG
CRX [1]
  binding signal: 9.74 upbm affinity estimate (log intensity, higher = more binding, comparable within an allelic series)
CRX [2]
  binding signal: 9.63 upbm affinity estimate (log intensity, higher = more binding, comparable within an allelic series)
CRX [3]
  binding signal: 9.48 upbm affinity estimate (log intensity, higher = more binding, comparable within an allelic series)

## CACCAGTC
CRX [1]
  binding signal: 8.16 upbm affinity estimate (log intensity, higher = more binding, comparable within an allelic series)
CRX [2]
  binding signal: 8.23 upbm affinity estimate (log intensity, higher = more binding, comparable within an allelic series)
CRX [3]
  binding signal: 8.2 upbm affinity estimate (log intensity, higher = more binding, comparable within an allelic series)

## CTCTCTCC
CRX [1]
  binding signal: 8.11 upbm affinity estimate (log intensity, higher = more binding, comparable within an allelic series)
CRX [2]
  binding signal: 8.15 upbm affinity estimate (log intensity, higher = more binding, comparable within an allelic series)
CRX [3]
  binding signal: 8.3 upbm affinity estimate (log intensity, higher = more binding, comparable within an allelic series)

## CCGGATAA
CRX [1]
  binding signal: 11.5 upbm affinity estimate (log intensity, higher = more binding, comparable within an allelic series)
CRX [2]
  binding signal: 11.3 upbm affinity estimate (log intensity, higher = more binding, comparable within an allelic series)
CRX [3]
  binding signal: 10.9 upbm affinity estimate (log intensity, higher = more binding, comparable within an allelic series)

## ACCAGTCG
CRX [1]
  binding signal: 8.53 upbm affinity estimate (log intensity, higher = more binding, comparable within an allelic series)
CRX [2]
  binding signal: 8.43 upbm affinity estimate (log intensity, higher = more binding, comparable within an allelic series)
NKX3-2 [6]
  binding signal: 10.4 upbm affinity estimate (log intensity, higher = more binding, comparable within an allelic series)
CRX [3]
  binding signal: 8.32 upbm affinity estimate (log intensity, higher = more binding, comparable within an allelic series)
NKX3-2 [7]
  binding signal: 10.4 upbm affinity estimate (log intensity, higher = more binding, comparable within an allelic series)

## GGGAGACA
CRX [1]
  binding signal: 8.13 upbm affinity estimate (log intensity, higher = more binding, comparable within an allelic series)
CRX [2]
  binding signal: 8.2 upbm affinity estimate (log intensity, higher = more binding, comparable within an allelic series)
CRX [3]
  binding signal: 8.26 upbm affinity estimate (log intensity, higher = more binding, comparable within an allelic series)

## GTAGCAAC
CRX [1]
  binding signal: 8.55 upbm affinity estimate (log intensity, higher = more binding, comparable within an allelic series)
CRX [2]
  binding signal: 8.49 upbm affinity estimate (log intensity, higher = more binding, comparable within an allelic series)
CRX [3]
  binding signal: 8.42 upbm affinity estimate (log intensity, higher = more binding, comparable within an allelic series)

## GACCGAAC
CRX [1]
  binding signal: 7.97 upbm affinity estimate (log intensity, higher = more binding, comparable within an allelic series)
CRX [2]
  binding signal: 8.09 upbm affinity estimate (log intensity, higher = more binding, comparable within an allelic series)
CRX [3]
  binding signal: 8.18 upbm affinity estimate (log intensity, higher = more binding, comparable within an allelic series)

## GGCGTCCC
CRX [1]
  binding signal: 8.17 upbm affinity estimate (log intensity, higher = more binding, comparable within an allelic series)
CRX [2]
  binding signal: 8.13 upbm affinity estimate (log intensity, higher = more binding, comparable within an allelic series)
CRX [3]
  binding signal: 8.1 upbm affinity estimate (log intensity, higher = more binding, comparable within an allelic series)

## GAAATCCA
CRX [1]
  binding signal: 10.7 upbm affinity estimate (log intensity, higher = more binding, comparable within an allelic series)
CRX [2]
  binding signal: 10.4 upbm affinity estimate (log intensity, higher = more binding, comparable within an allelic series)
CRX [3]
  binding signal: 10.6 upbm affinity estimate (log intensity, higher = more binding, comparable within an allelic series)

## CCAGTGCA
CRX [1]
  binding signal: 8.15 upbm affinity estimate (log intensity, higher = more binding, comparable within an allelic series)
CRX [2]
  binding signal: 8.21 upbm affinity estimate (log intensity, higher = more binding, comparable within an allelic series)
CRX [3]
  binding signal: 8.38 upbm affinity estimate (log intensity, higher = more binding, comparable within an allelic series)

## CGATAATC
CRX [1]
  binding signal: 12.8 upbm affinity estimate (log intensity, higher = more binding, comparable within an allelic series)
CRX [2]
  binding signal: 12.7 upbm affinity estimate (log intensity, higher = more binding, comparable within an allelic series)
CRX [3]
  binding signal: 12.7 upbm affinity estimate (log intensity, higher = more binding, comparable within an allelic series)

## AGCACCAG
CRX [1]
  binding signal: 8.33 upbm affinity estimate (log intensity, higher = more binding, comparable within an allelic series)
CRX [2]
  binding signal: 8.39 upbm affinity estimate (log intensity, higher = more binding, comparable within an allelic series)
CRX [3]
  binding signal: 8.39 upbm affinity estimate (log intensity, higher = more binding, comparable within an allelic series)

## ACGTCTCG
CRX [1]
  binding signal: 8 upbm affinity estimate (log intensity, higher = more binding, comparable within an allelic series)
CRX [2]
  binding signal: 8.27 upbm affinity estimate (log intensity, higher = more binding, comparable within an allelic series)
CRX [3]
  binding signal: 8.17 upbm affinity estimate (log intensity, higher = more binding, comparable within an allelic series)

## GCCTGACA
CRX [1]
  binding signal: 8.49 upbm affinity estimate (log intensity, higher = more binding, comparable within an allelic series)
CRX [2]
  binding signal: 8.43 upbm affinity estimate (log intensity, higher = more binding, comparable within an allelic series)
CRX [3]
  binding signal: 8.39 upbm affinity estimate (log intensity, higher = more binding, comparable within an allelic series)

## ACTGCAGT
CRX [1]
  binding signal: 8.23 upbm affinity estimate (log intensity, higher = more binding, comparable within an allelic series)
CRX [2]
  binding signal: 8.32 upbm affinity estimate (log intensity, higher = more binding, comparable within an allelic series)
CRX [3]
  binding signal: 8.4 upbm affinity estimate (log intensity, higher = more binding, comparable within an allelic series)

## GAAGTTCC
CRX [1]
  binding signal: 8.51 upbm affinity estimate (log intensity, higher = more binding, comparable within an allelic series)
CRX [2]
  binding signal: 8.44 upbm affinity estimate (log intensity, higher = more binding, comparable within an allelic series)
CRX [3]
  binding signal: 8.28 upbm affinity estimate (log intensity, higher = more binding, comparable within an allelic series)

## CAGGCTAG
CRX [1]
  binding signal: 8.3 upbm affinity estimate (log intensity, higher = more binding, comparable within an allelic series)
CRX [2]
  binding signal: 8.21 upbm affinity estimate (log intensity, higher = more binding, comparable within an allelic series)
CRX [3]
  binding signal: 8.16 upbm affinity estimate (log intensity, higher = more binding, comparable within an allelic series)

## ACTGGACC
CRX [1]
  binding signal: 8.04 upbm affinity estimate (log intensity, higher = more binding, comparable within an allelic series)
CRX [2]
  binding signal: 8.07 upbm affinity estimate (log intensity, higher = more binding, comparable within an allelic series)
CRX [3]
  binding signal: 8.11 upbm affinity estimate (log intensity, higher = more binding, comparable within an allelic series)

## AGTGCACG
CRX [1]
  binding signal: 8.25 upbm affinity estimate (log intensity, higher = more binding, comparable within an allelic series)
CRX [2]
  binding signal: 8.27 upbm affinity estimate (log intensity, higher = more binding, comparable within an allelic series)
CRX [3]
  binding signal: 8.23 upbm affinity estimate (log intensity, higher = more binding, comparable within an allelic series)

## AGATTATG
CRX [1]
  binding signal: 12.7 upbm affinity estimate (log intensity, higher = more binding, comparable within an allelic series)
CRX [2]
  binding signal: 12.6 upbm affinity estimate (log intensity, higher = more binding, comparable within an allelic series)
CRX [3]
  binding signal: 12.6 upbm affinity estimate (log intensity, higher = more binding, comparable within an allelic series)

## AGAATCCC
CRX [1]
  binding signal: 10.2 upbm affinity estimate (log intensity, higher = more binding, comparable within an allelic series)
CRX [2]
  binding signal: 10 upbm affinity estimate (log intensity, higher = more binding, comparable within an allelic series)
CRX [3]
  binding signal: 10.1 upbm affinity estimate (log intensity, higher = more binding, comparable within an allelic series)

## AGAGAGAC
CRX [1]
  binding signal: 8.36 upbm affinity estimate (log intensity, higher = more binding, comparable within an allelic series)
CRX [2]
  binding signal: 8.46 upbm affinity estimate (log intensity, higher = more binding, comparable within an allelic series)
CRX [3]
  binding signal: 8.33 upbm affinity estimate (log intensity, higher = more binding, comparable within an allelic series)

## CCGGTCGA
CRX [1]
  binding signal: 8.51 upbm affinity estimate (log intensity, higher = more binding, comparable within an allelic series)
CRX [2]
  binding signal: 8.46 upbm affinity estimate (log intensity, higher = more binding, comparable within an allelic series)
CRX [3]
  binding signal: 8.45 upbm affinity estimate (log intensity, higher = more binding, comparable within an allelic series)

## GGGCGCAC
CRX [1]
  binding signal: 7.78 upbm affinity estimate (log intensity, higher = more binding, comparable within an allelic series)
CRX [2]
  binding signal: 7.93 upbm affinity estimate (log intensity, higher = more binding, comparable within an allelic series)
CRX [3]
  binding signal: 7.95 upbm affinity estimate (log intensity, higher = more binding, comparable within an allelic series)

## AAGTAATA
CRX [1]
  binding signal: 10.4 upbm affinity estimate (log intensity, higher = more binding, comparable within an allelic series)
CRX [2]
  binding signal: 10.3 upbm affinity estimate (log intensity, higher = more binding, comparable within an allelic series)
CRX [3]
  binding signal: 10.1 upbm affinity estimate (log intensity, higher = more binding, comparable within an allelic series)
